# PubChem BioAssay (EPA / NIEHS)
# The source made the active and inactive calls. Rule for the calls: active = hit-call score of the fitted dose curve at least 0.9, where 1 is the maximum; inactive = score below 0.9.
# Test: APR_HepG2_MitoticArrest_1hr: Apredica 1-hour HepG2 Assay for Mitotic Arrest (AID 2282672)
# Conditions: high-content imaging, actives raise or lower the signal
# Procedure: APR_HepG2_1hr is a cell-based, multiplexed-readout assay that uses HepG2, a human liver cell line, with measurements taken at 1 hour after chemical dosing in a 384-well plate.APR_HepG2_MitoticArrest_1hr is one of 10 assay component(s) measured or calculated from the APR_HepG2_1hr assay. It is designed to make measurements of cell phenotype, a form of morphology reporter, as detected with fluorescence intensity signals by HCS Fluorescent Imaging technology.Data from the assay component APR_HepG2_MitoticArrest_1hr was analyzed into 1 assay endpoint. This assay endpoint, APR_HepG2_MitoticArrest_1hr, was analyzed with bidirectional fitting relative to DMSO as the negative control and baseline of activity. Using a type of morphology reporter, measures of protein for gain or loss-of-signal activity can be used to understand the signaling at the pathway-level as they relate to the gene . Furthermore, this assay endpoint can be referred to as a primary readout, because this assay has produced multiple assay endpoints where this one serves a signaling function. To generalize the intended target to other relatable targets, this assay endpoint is annotated to the cell cycle intended target family, where the subfamily is arrest.
# Cells were treated with dimethyl sulfoxide (DMSO) as a solvent control at a final concentration of 0.5% v/v or with compounds in DMSO with a resulting final DMSO concentration of 0.5% v/v. Compound treatment was done at concentrations of 0.39, 0.78, 1.56, 3.12, 6.24, 12.5, 25, 50, 100, and 200 uM in duplicate on each plate. Cells were treated with compounds for 1, 24, or 72 hr. Carbonyl […] m-chloro-phenylhydrazone (CCCP) and taxol were used as positive controls for mitochondrial function and cytoskeletal stability, respectively; DMSO served as the negative control for this experiment. Cells were fixed by the direct addition of 50 uL formaldehyde in Hank's Balanced Salt Solution (HBSS) to a final concentration of 3.7%. After incubation in the fixation medium for 30 min at room temperature (293-298 K), cells were rinsed twice with HBSS and treated with cell permeabilization buffer (16 uL of 0.5% Triton X-100) for 10 min at room temperature (293-298 K) before labeling. For mitochondrial membrane potential and mitochondrial measurements, pre-fixed cells were incubated with 50 uL of MitoTracker Red CMXRos (Invitrogen) at a concentration of 250 nM for 30 min before fixation. In the remaining cases, post-fixed cells were labeled by incubation with a multiplexed mixture of primary antibodies in HBSS for 60 min at room temperature (293-298 K) to detect immunoreactivity of c-Jun (1:500), phospho-histone H3 (1:100), phospho-histone H2A.x (1:200), p53 (1:400), alpha-tubulin (1:200) and Hoechst 33342 (2 ug/mL). Cells were labeled for multiplexed imaging on two separate plates: a) Hoechst 33342, MitoTracker Red, phospho-histone H3, and alpha-tubulin, and b) Hoechst 33342, phospho-histone H2A.x, and c-Jun. A final rinse with HBSS (50 uL) was performed before analysis. The primary and secondary antibodies for the proteins were phospho-histone H3 (rabbit anti-phospho-histone H3 and FITC-donkey anti-rabbit IgG), phospho-histone H2A.x (mouse anti-phospho-histone H2A.x and FITC-donkey anti-mouse IgG), c-Jun (rabbit anti-phospho-c-Jun and Cy3-donkey anti-rabbit IgG), p53 (sheep anti-p53 and Cy5-donkey anti-sheep IgG), alpha-tubulin (mouse anti-alpha-tubulin and Cy5-donkey anti-mouse IgG). These antibodies are available as the CellCiphr HepG2 assay kit (Millipore).Digital images of each well were captured using a Cellomics ArrayScan VTI (Thermo Scientific Cellomics) (0.8 NA objective, 0.63x optical coupler, and XF-93 filter set) at 20x magnification. The images were acquired using the autofocus feature of the ArrayScan instrument, which entails the following steps. First, the camera focuses on channel 1 (Hoechst 33342), where nuclei are identified. Second, a Z offset of 1 um is used for capturing mitochondria (MitoTracker Red). […]
SMILES,outcome,AC50
CC1(c2ccc(Oc3ccccc3)cc2)OC(=O)N(Nc2ccccc2)C1=O (stereo not given),inactive,–
CC[C@H](C)[C@H]1O[C@]2(C=C[C@@H]1C)C[C@@H]1C[C@@H](C/C=C(\C)[C@@H](O[C@H]3C[C@H](OC)[C@@H](O[C@H]4C[C@H](OC)[C@@H](O)[C@H](C)O4)[C@H](C)O3)[C@@H](C)/C=C/C=C3\CO[C@@H]4[C@H](O)C(C)=C[C@@H](C(=O)O1)[C@]34O)O2 (tested in a mixture with another compound),–,12.6 µM (active)
CCOCN(C(=O)CCl)c1c(C)cccc1CC,inactive,–
CCc1ccc(C(=O)NN(C(=O)c2cc(C)cc(C)c2)C(C)(C)C)cc1,inactive,–
CCC(C)Nc1c([N+](=O)[O-])cc(C(C)(C)C)cc1[N+](=O)[O-] (stereo not given),inactive,–
Clc1ccccc1-c1nnc(-c2ccccc2Cl)nn1,inactive,–
CCCN(CCC)c1c([N+](=O)[O-])cc(C(F)(F)F)cc1[N+](=O)[O-],inactive,–
Cc1[nH]c(=O)n(C(C)(C)C)c(=O)c1Cl,inactive,–
CCOc1nc(NC)nc(NC(=O)NS(=O)(=O)c2ccccc2C(=O)OC)n1,inactive,–
COP(=O)(OC)OC=C(Cl)Cl,inactive,–
CCS(=O)(=O)c1cccnc1S(=O)(=O)NC(=O)Nc1nc(OC)cc(OC)n1,inactive,–
O=[N+]([O-])/N=C1\NCCN1Cc1ccc(Cl)nc1,inactive,–
O=C(NC(=O)c1c(F)cccc1F)Nc1ccc(OC(F)(F)C(F)OC(F)(F)F)c(Cl)c1 (stereo not given),inactive,–
COC(=O)c1ccccc1S(=O)(=O)NC(=O)Nc1nc(C)nc(OC)n1,inactive,–
COC(=O)c1ccccc1CS(=O)(=O)NC(=O)Nc1nc(OC)cc(OC)n1,inactive,–
O=C1c2ccccc2C(=O)N1SC(Cl)(Cl)Cl,inactive,–
COc1nn(CSP(=S)(OC)OC)c(=O)s1,inactive,–
CNC(=O)Oc1ccccc1OC(C)C,inactive,–
CNC(=O)/C=C(\C)OP(=O)(OC)OC,inactive,–
O=S1OCC2C(CO1)C1(Cl)C(Cl)=C(Cl)C2(Cl)C1(Cl)Cl (stereo not given),inactive,–

SMILES,outcome,AC50
ClC1C(Cl)C(Cl)C(Cl)C(Cl)C1Cl (stereo not given),inactive,–
CN1CSC(=S)N(C)C1,inactive,–
CC(C)N(C(=O)COc1nnc(C(F)(F)F)s1)c1ccc(F)cc1,inactive,–
Cc1cc(C)nc(NC(=O)NS(=O)(=O)c2ccccc2C(=O)OC2COC2)n1,inactive,–
CC(C)(C)C(O)C(Oc1ccc(Cl)cc1)n1cncn1 (stereo not given),inactive,–
O=C(O)COc1ccc(Cl)cc1Cl,inactive,–
O=S(=O)(O)C(F)(F)C(F)(F)C(F)(F)C(F)(F)C(F)(F)C(F)(F)C(F)(F)C(F)(F)F,inactive,–
COP(=S)(OC)Oc1ccc(SC)c(C)c1,inactive,–
C#CCN1C(=O)COc2cc(F)c(N3C(=O)C4=C(CCCC4)C3=O)cc21,inactive,–
CCOC1Oc2ccc(OS(C)(=O)=O)cc2C1(C)C (stereo not given),inactive,–
N#Cc1c(Cl)c(Cl)c(Cl)c(C#N)c1Cl,–,8.28 µM (active)
CCC(C)(C)C(=O)OC1=C(c2ccc(Cl)cc2Cl)C(=O)OC12CCCCC2,inactive,–
N#CN,inactive,–
CCN(CC)C(=O)SCc1ccc(Cl)cc1,inactive,–
OCCOc1ccccc1,inactive,–
COc1cc(OC)nc(NC(=O)NS(=O)(=O)c2cc(NC=O)ccc2C(=O)N(C)C)n1,inactive,–
CNC(=O)Oc1cccc(N=CN(C)C)c1,inactive,–
C[C@H]1[C@H](c2ccc(Cl)cc2)SC(=O)N1C(=O)NC1CCCCC1,inactive,–
O=C(O)C(F)(F)C(F)(F)C(F)(F)C(F)(F)C(F)(F)C(F)(F)C(F)(F)F,inactive,–
CNC(=O)CSP(=S)(OC)OC,inactive,–
